Test results: PubChem BioAssay (EPA / NIEHS)
Activity calls are given as the source filed them. How the source made its calls: active means hit-call score of the fitted dose curve at least 0.9, where 1 is the maximum; inactive means score below 0.9.

test system: not listed separately; assay: ATG_Sox_CIS: Attagene CIS-FACTORIAL HepG2 Assay for human SRY-box transcription factor (SOX) (AID 2282960); conditions: HepG2 Attagene cis-factorial SOX reporter, mRNA; actives raise or lower the signal
Procedure, shortened: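 After 24 h of chemical treatment, transfected HepG2 reporter cells are lysed for total RNA. Transcript levels come from RT-PCR with labelled primer extension and capillary electrophoresis, analysed bidirectionally versus DMSO.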

| SMILES | outcome | AC50 |
| --- | --- | --- |
| CCNc1cccc(C)c1 | inactive | – |
| COc1cccc2c1C(=O)c1c(O)c3c(c(O)c1C2=O)C[C@@](O)(C(=O)CO)C[C@@H]3O[C@H]1C[C@H](N)[C@H](O)[C@H](C)O1 | inactive | – |
| CN[C@H]1CC[C@@H](c2ccc(Cl)c(Cl)c2)c2ccc(S(N)(=O)=O)cc21 | inactive | – |
| O=c1c(O)c(-c2ccc(O)c(O)c2)oc2cc(O)cc(O)c12 | inactive | – |
| NCC1(Cc2noc(=O)[nH]2)CCCCC1 | inactive | – |
| Oc1ccc2ccccc2c1N=Nc1ccccc1 | inactive | – |
| Cc1ccccc1Cl | inactive | – |
| C[C@]12C=CC(=O)C=C1CC[C@@H]1[C@@H]2C(=O)C[C@@]2(C)[C@H]1CC[C@]2(O)C(=O)CO | inactive | – |
| COc1cc(C=O)ccc1O | inactive | – |
| CCCCCCCCCCC | inactive | – |
| Cc1cccc(C)c1O | inactive | – |
| CCCCC(CC)COC(=O)CC(C(=O)OCC(CC)CCCC)S(=O)(=O)O (stereo not given) | inactive | – |
| CC(=O)OCCOCCOCCOC(C)=O | inactive | – |
| CC1=C(/C=C/C(C)=C/C=C/C(C)=C/CO)C(C)(C)CCC1 | inactive | – |
| CC(C)(C)c1cc(O)c(C(C)(C)C)cc1O | – | 114 µM (active) |
| CNC(=O)[C@H]1O[C@@H](n2cnc3c(NCc4cc(Cl)ccc4OCc4cc(C)no4)ncnc32)[C@H](O)[C@@H]1N | inactive | – |
| COc1cc(S(=O)(=O)O)c(C)cc1N=Nc1c(O)ccc2cc(S(=O)(=O)O)ccc12 | inactive | – |
| CC(=O)C(C)=CC1C(C)=CCCC1(C)C (stereo not given) | inactive | – |
| Cc1ccc(C)c(C)c1 | inactive | – |
| COc1ccc(S(=O)(=O)N2C(=O)[C@@](c3ccccc3OC)(N3C[C@H](O)C[C@H]3C(=O)N(C)C)c3cc(Cl)ccc32)c(OC)c1 | – | 122 µM (active) |
| COc1ccc(C)cc1N | inactive | – |
| CCCCN(CCCC)CCCC | inactive | – |
| CCCCc1ccc2c(n1)[C@@H](c1ccc(OC)cc1C[C@H](C)C(=O)O)[C@H](C(=O)O)[C@H]2c1ccc2c(c1)OCO2 | inactive | – |
| CCCCCCC(=O)OCC | inactive | – |
| COc1cc(/C=C/C(=O)CC(=O)/C=C/c2ccc(O)c(OC)c2)ccc1O | – | 43.1 µM (active) |
| CCc1c(C(=O)NN2CCCCC2)nn(-c2ccc(Cl)cc2Cl)c1-c1ccc(Br)cc1 | inactive | – |
| CC(=O)OC/C=C(\C)CCC=C(C)C | inactive | – |
| CCCCCCOCCO | inactive | – |
| CCOc1ccc2c(c1)C(C)=CC(C)(C)N2 | inactive | – |
| CCCCOC(=O)CCCCCCCCC(=O)OCCCC | inactive | – |

molecular target: Transcription factor Sp1 (Homo sapiens) (UniProt P08047); assay: ATG_Sp1_CIS: Attagene CIS-FACTORIAL HepG2 Assay for human Specificity Protein 1 (Sp1) (AID 2282961); conditions: HepG2 Sp1 cis-reporter transcription, actives raise or lower the signal
Procedure, shortened: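 Sp1-driven reporter mRNA, read as capillary electrophoresis fluorescence after RT-PCR, in transiently transfected HepG2 cells dosed for 24 h; signal change in either direction relative to DMSO.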

Transcription factor Sp1 (Homo sapiens), sequence (P08047 whole entry, looked up): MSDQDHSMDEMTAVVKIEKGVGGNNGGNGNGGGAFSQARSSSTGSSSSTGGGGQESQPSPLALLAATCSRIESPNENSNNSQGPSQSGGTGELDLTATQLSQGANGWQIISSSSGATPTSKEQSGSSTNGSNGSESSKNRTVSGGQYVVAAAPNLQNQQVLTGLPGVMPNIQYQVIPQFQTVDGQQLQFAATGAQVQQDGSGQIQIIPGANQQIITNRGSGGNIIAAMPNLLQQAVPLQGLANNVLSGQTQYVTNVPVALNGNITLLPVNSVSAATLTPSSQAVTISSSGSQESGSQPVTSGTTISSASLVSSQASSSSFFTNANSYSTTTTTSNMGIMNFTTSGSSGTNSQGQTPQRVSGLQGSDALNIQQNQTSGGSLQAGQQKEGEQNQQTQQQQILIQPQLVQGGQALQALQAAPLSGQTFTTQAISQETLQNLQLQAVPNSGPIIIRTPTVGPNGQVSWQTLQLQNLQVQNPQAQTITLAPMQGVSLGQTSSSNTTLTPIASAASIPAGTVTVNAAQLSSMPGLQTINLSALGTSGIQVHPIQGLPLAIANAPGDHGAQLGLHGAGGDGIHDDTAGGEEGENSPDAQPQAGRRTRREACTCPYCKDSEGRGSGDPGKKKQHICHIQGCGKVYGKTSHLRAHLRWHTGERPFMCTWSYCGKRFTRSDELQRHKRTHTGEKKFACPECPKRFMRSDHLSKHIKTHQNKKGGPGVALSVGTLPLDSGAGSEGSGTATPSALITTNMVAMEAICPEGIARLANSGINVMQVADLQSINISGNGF

| SMILES | outcome | AC50 |
| --- | --- | --- |
| CCNc1cccc(C)c1 | inactive | – |
| COc1cccc2c1C(=O)c1c(O)c3c(c(O)c1C2=O)C[C@@](O)(C(=O)CO)C[C@@H]3O[C@H]1C[C@H](N)[C@H](O)[C@H](C)O1 | inactive | – |
| CN[C@H]1CC[C@@H](c2ccc(Cl)c(Cl)c2)c2ccc(S(N)(=O)=O)cc21 | inactive | – |
| O=c1c(O)c(-c2ccc(O)c(O)c2)oc2cc(O)cc(O)c12 | inactive | – |
| NCC1(Cc2noc(=O)[nH]2)CCCCC1 | inactive | – |
| Oc1ccc2ccccc2c1N=Nc1ccccc1 | inactive | – |
| Cc1ccccc1Cl | inactive | – |
| C[C@]12C=CC(=O)C=C1CC[C@@H]1[C@@H]2C(=O)C[C@@]2(C)[C@H]1CC[C@]2(O)C(=O)CO | inactive | – |
| COc1cc(C=O)ccc1O | inactive | – |
| CCCCCCCCCCC | inactive | – |
| Cc1cccc(C)c1O | inactive | – |
| CCCCC(CC)COC(=O)CC(C(=O)OCC(CC)CCCC)S(=O)(=O)O (stereo not given) | inactive | – |
| CC(=O)OCCOCCOCCOC(C)=O | inactive | – |
| CC1=C(/C=C/C(C)=C/C=C/C(C)=C/CO)C(C)(C)CCC1 | inactive | – |
| CC(C)(C)c1cc(O)c(C(C)(C)C)cc1O | – | 65.5 µM (active) |
| CNC(=O)[C@H]1O[C@@H](n2cnc3c(NCc4cc(Cl)ccc4OCc4cc(C)no4)ncnc32)[C@H](O)[C@@H]1N | inactive | – |
| COc1cc(S(=O)(=O)O)c(C)cc1N=Nc1c(O)ccc2cc(S(=O)(=O)O)ccc12 | inactive | – |
| CC(=O)C(C)=CC1C(C)=CCCC1(C)C (stereo not given) | inactive | – |
| Cc1ccc(C)c(C)c1 | inactive | – |
| COc1ccc(S(=O)(=O)N2C(=O)[C@@](c3ccccc3OC)(N3C[C@H](O)C[C@H]3C(=O)N(C)C)c3cc(Cl)ccc32)c(OC)c1 | inactive | – |
| COc1ccc(C)cc1N | inactive | – |
| CCCCN(CCCC)CCCC | inactive | – |
| CCCCc1ccc2c(n1)[C@@H](c1ccc(OC)cc1C[C@H](C)C(=O)O)[C@H](C(=O)O)[C@H]2c1ccc2c(c1)OCO2 | inactive | – |
| CCCCCCC(=O)OCC | inactive | – |
| COc1cc(/C=C/C(=O)CC(=O)/C=C/c2ccc(O)c(OC)c2)ccc1O | – | 44.5 µM (active) |
| CCc1c(C(=O)NN2CCCCC2)nn(-c2ccc(Cl)cc2Cl)c1-c1ccc(Br)cc1 | inactive | – |
| CC(=O)OC/C=C(\C)CCC=C(C)C | inactive | – |
| CCCCCCOCCO | inactive | – |
| CCOc1ccc2c(c1)C(C)=CC(C)(C)N2 | – | 78.9 µM (active) |
| CCCCOC(=O)CCCCCCCCC(=O)OCCCC | inactive | – |
